Assay outcomes deposited in PubChem BioAssay by NMMLSC.
AGP1-GFP MLPCN – modulators of TOR pathway AGP1-GFP in S. cerevisiae. GFP response vs DMSO, % at 10 µM. S. cerevisiae AGP1-GFP multiplex flow cytometry, 3 h; GFP as percent of DMSO wells. 320,000 tested, 0.02% active. AID 2066;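 active = GFP response relative to DMSO above a set limit, near screen average plus 3 SD, cut at about 150% in these data; inconclusive = fewer than 70 cells counted for the yeast strain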;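 also: median GFP channel fluorescence of the gated AGP1 strain per well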
LAP4 TOR yeast – yeast TOR pathway LAP4-GFP modulation. S. cerevisiae LAP4-GFP multiplex, flow cytometry GFP, 3 h; median GFP as percent of DMSO wells. GFP response vs DMSO, % at 10 µM. 320,000 tested, 0.34% active. AID 2023;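 active = GFP response vs DMSO above a set limit, about the screen mean plus 3 SD, cut at about 150% in these data; inconclusive = under 70 cell events counted for the yeast strain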
MEP2 TOR yeast – alters MEP2-GFP fluorescence in TOR pathway yeast screen | GFP response vs DMSO, % at 10 µM | 330,000 tested, 0.51% active | S. cerevisiae MEP2-GFP strain, flow cytometry GFP, 3 h; 100% = DMSO control level;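 active = GFP response versus DMSO above a set limit, roughly screen mean plus 3 SD, cut at about 180% in these data; inconclusive = fewer than 70 cells counted for a yeast strain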;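 also: median GFP fluorescence of the barcode-gated MEP2-GFP cells per well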
RPL19A-GFP yeast – alters RPL19A-GFP fluorescence in TOR pathway yeast screen; S. cerevisiae RPL19A-GFP strain, flow cytometry, 3 h; stronger effect = lower value; percent response vs DMSO, % at 10 µM; 330,000 tested, 0.3% active; AID 2025;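 active = percent response vs DMSO below 50%; inconclusive = fewer than 70 events counted for the yeast strain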;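 also: median channel GFP fluorescence of the barcoded RPL19A-GFP strain; ratio of sample median GFP to plate DMSO average so 100% = DMSO; lower means less RPL19A-GFP as with rapamycin TOR inhibition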
Efflux pump mplx – blocks antifungal efflux pumps in multiplex yeast assay; inhibition, % at 10 µM; 330,000 tested, 0.44% active; AID 485275; S. cerevisiae Candida pump triplex, Nile Red efflux;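 active = plate passing quality check with inhibition over a set limit, or well fluorescence over plate mean plus 4 SD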;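 also: Nile Red retained in pooled yeast measured as flow cytometry median fluorescence; 0% = buffer negative control and 100% = Enniatin B positive control; higher means more Nile Red kept so more efflux inhibition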
CIT2-GFP yeast – alters CIT2-GFP fluorescence in TOR pathway yeast screen | S. cerevisiae CIT2-GFP strain, flow cytometry, 3 h; 100 means same as DMSO wells | GFP response vs DMSO, % at 10 µM | 320,000 tested, 0.065% active | AID 2029;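 active = GFP response relative to DMSO above a set limit, near the screen mean plus 3 SD, cut at about 150% in these data; inconclusive = Fewer than 70 cells measured for a yeast strain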;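 also: ratio of well median GFP fluorescence to mean of DMSO wells on the plate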
Starred values were filed as active, the others as inactive; [ ] = dose if it differs, or a comment. Sampled rows, rich in hits. Any-hit rate of the full collection: about 1.3%.

For NC1=NC(c2ccccc2)=NC1(NC(=O)c1ccccc1)C(Cl)Cl (stereo not given) the results were AGP1-GFP MLPCN 106, LAP4 TOR yeast 103, MEP2 TOR yeast 98, RPL19A-GFP yeast 96, Efflux pump mplx 0 and CIT2-GFP yeast 95.
`O=c1c(C=NCC2CCCO2)c(-c2ccccc2)[nH]n1-c1ccc([N+](=O)[O-])cc1` (stereo not given) gave AGP1-GFP MLPCN inconclusive, LAP4 TOR yeast inconclusive, MEP2 TOR yeast inconclusive, RPL19A-GFP yeast 35*[may fluoresce violet], Efflux pump mplx 0 and CIT2-GFP yeast inconclusive.
For COc1ccccc1OCC(=O)NCCS(=O)(=O)N1CCN(c2ccccc2)CC1 the results were AGP1-GFP MLPCN 110, LAP4 TOR yeast 105, MEP2 TOR yeast 97, RPL19A-GFP yeast 97, Efflux pump mplx 0 and CIT2-GFP yeast 86.
Cc1ccc(NC(=O)CSC(C)c2nc3ccccc3c(=O)[nH]2)cc1 (stereo not given) was read as AGP1-GFP MLPCN 97, LAP4 TOR yeast 90, MEP2 TOR yeast 98, RPL19A-GFP yeast 104, Efflux pump mplx 0 and CIT2-GFP yeast 95.
`COC(=O)C1=C(C)NC(C)=C(C(=O)OC)C1c1ccc(-c2cccc([N+](=O)[O-])c2)o1` gave AGP1-GFP MLPCN 19, LAP4 TOR yeast 83, MEP2 TOR yeast 203*[may fluoresce violet], RPL19A-GFP yeast 46*[may fluoresce violet], Efflux pump mplx 0 and CIT2-GFP yeast inconclusive.
Screening Cc1ccc(NS(=O)(=O)c2ccc(OCC(=O)N3CCOCC3)cc2)cc1 returned AGP1-GFP MLPCN 104, LAP4 TOR yeast 105, MEP2 TOR yeast 102, RPL19A-GFP yeast 101, Efflux pump mplx 0 and CIT2-GFP yeast 98.
Screening CN(C)/C=C/C(=O)/C=C/c1cn(-c2ncc(C(F)(F)F)cc2Cl)c2ccccc12 returned AGP1-GFP MLPCN inconclusive, LAP4 TOR yeast 82, MEP2 TOR yeast 232*[may fluoresce violet], RPL19A-GFP yeast 41*[may fluoresce violet], Efflux pump mplx 0 and CIT2-GFP yeast inconclusive.
O=[N+]([O-])c1ccccc1C1Nc2cccc3cccc(c23)N1 was read as AGP1-GFP MLPCN 24, LAP4 TOR yeast 103, MEP2 TOR yeast 476*[may fluoresce violet], RPL19A-GFP yeast 63, Efflux pump mplx 0 and CIT2-GFP yeast inconclusive.
Screening CCOc1ccccc1C(=O)Nc1ccc2nc(N3CCN(c4ncccn4)CC3)cc(C)c2c1 returned AGP1-GFP MLPCN 97, LAP4 TOR yeast 108, MEP2 TOR yeast 109, RPL19A-GFP yeast 90, Efflux pump mplx 0 and CIT2-GFP yeast 103.
Screening CC(CNC(=O)c1ccc(C#N)cc1)NC(=O)c1ccc(C#N)cc1 (stereo not given) returned AGP1-GFP MLPCN 94, LAP4 TOR yeast 82, MEP2 TOR yeast 105, RPL19A-GFP yeast 104, Efflux pump mplx 0 and CIT2-GFP yeast 98.
`Cc1ccc(CSCC(=O)N2CCOCC2)cc1` gave AGP1-GFP MLPCN inconclusive, LAP4 TOR yeast 72, MEP2 TOR yeast 236*[may fluoresce violet], RPL19A-GFP yeast 56, Efflux pump mplx 0 and CIT2-GFP yeast inconclusive.
O=C(NC(Cc1ccccc1)C(=O)O)/C(=C/c1ccccc1)NC(=O)c1ccco1 (stereo not given) was read as AGP1-GFP MLPCN inconclusive, LAP4 TOR yeast 66, MEP2 TOR yeast 220*[may fluoresce violet], RPL19A-GFP yeast 22*[may fluoresce violet], Efflux pump mplx 0 and CIT2-GFP yeast inconclusive.
`N=c1c(S(=O)(=O)c2ccc(Cl)cc2)cc2c(=O)n3ccccc3nc2n1CCN1CCOCC1` gave AGP1-GFP MLPCN 85, LAP4 TOR yeast 92, MEP2 TOR yeast 86, RPL19A-GFP yeast 91 and Efflux pump mplx 0.
`CCN(C(=O)COC(=O)c1ccc(=O)n(Cc2ccccc2)n1)C1CCCCC1` gave AGP1-GFP MLPCN 93, LAP4 TOR yeast 87, MEP2 TOR yeast 98, RPL19A-GFP yeast 88, Efflux pump mplx 0 and CIT2-GFP yeast 91.
`Cc1cc(C)cc(N(C(=O)c2csnn2)C(C(=O)NC2CCCC2)c2cccnc2)c1` (stereo not given) gave AGP1-GFP MLPCN 17, LAP4 TOR yeast 92, MEP2 TOR yeast 184*[may fluoresce violet], RPL19A-GFP yeast 57, Efflux pump mplx 0 and CIT2-GFP yeast inconclusive.
For O=C(Nc1ccccc1NC(=O)c1ccco1)c1ccccc1 the results were AGP1-GFP MLPCN inconclusive, LAP4 TOR yeast 76, MEP2 TOR yeast 495*[may fluoresce violet], RPL19A-GFP yeast 41*[may fluoresce violet], Efflux pump mplx 0 and CIT2-GFP yeast inconclusive.
Screening O=[N+]([O-])c1ccccc1-c1ccc(/C=N/n2cnnc2)o1 returned AGP1-GFP MLPCN 116, LAP4 TOR yeast 111, MEP2 TOR yeast 112, RPL19A-GFP yeast 110, Efflux pump mplx 0 and CIT2-GFP yeast 100.
`Cc1ccc2c(c1)c1c3n2CCN(C(=O)CN2CCN(C)CC2)C3CCC1` (stereo not given) gave AGP1-GFP MLPCN 93, LAP4 TOR yeast 92, MEP2 TOR yeast 94, RPL19A-GFP yeast 95, Efflux pump mplx 0 and CIT2-GFP yeast 96.
Screening Cc1cc(=O)oc2cc(NS(=O)(=O)c3ccccc3)ccc12 returned AGP1-GFP MLPCN 26, LAP4 TOR yeast 93, MEP2 TOR yeast 561*[may fluoresce violet], RPL19A-GFP yeast 60, Efflux pump mplx 0 and CIT2-GFP yeast inconclusive.
`COCc1cc(C)n(CC(=O)Nc2ccccc2OC)c(=O)c1C#N` gave AGP1-GFP MLPCN inconclusive, LAP4 TOR yeast 88, MEP2 TOR yeast 571*[may fluoresce violet], RPL19A-GFP yeast 48*[may fluoresce violet], Efflux pump mplx 0 and CIT2-GFP yeast inconclusive.
N=c1n(CCN2CCCCC2)c2ccccc2n1CC(=O)c1ccc(Cl)c(Cl)c1 was read as AGP1-GFP MLPCN 90, LAP4 TOR yeast 168*, MEP2 TOR yeast 128, RPL19A-GFP yeast 92, Efflux pump mplx 0 and CIT2-GFP yeast 87.
Screening COc1ccc(Cc2nnc(NC(C)=O)s2)cc1 returned AGP1-GFP MLPCN 96, LAP4 TOR yeast 92, MEP2 TOR yeast 97, RPL19A-GFP yeast 98, Efflux pump mplx 0 and CIT2-GFP yeast 98.
For O=C(COC(=O)C1CCN(S(=O)(=O)c2c(Cl)cccc2Cl)CC1)NCc1ccco1 the results were AGP1-GFP MLPCN 116, LAP4 TOR yeast 112, MEP2 TOR yeast 104, RPL19A-GFP yeast 109, Efflux pump mplx 0 and CIT2-GFP yeast 102.
N=c1c(C(=O)NC2CCCC2)cc2c(=O)n3ccccc3nc2n1C1CCCC1 was read as AGP1-GFP MLPCN inconclusive, LAP4 TOR yeast 107, MEP2 TOR yeast 308*[may fluoresce violet], RPL19A-GFP yeast 16*[may fluoresce violet], Efflux pump mplx 0 and CIT2-GFP yeast inconclusive.
`CC(C)N=C(Nc1ccccc1)c1cccnc1` gave AGP1-GFP MLPCN 22, LAP4 TOR yeast 90, MEP2 TOR yeast 177*[may fluoresce violet], RPL19A-GFP yeast 34*[may fluoresce violet], Efflux pump mplx 0 and CIT2-GFP yeast inconclusive.
`O=C(NCc1ccc2c(c1)OCO2)c1c(O)c2cccc3c2n(c1=O)CCC3` gave AGP1-GFP MLPCN 94, LAP4 TOR yeast 93, MEP2 TOR yeast 102, RPL19A-GFP yeast 94, Efflux pump mplx 0 and CIT2-GFP yeast 92.
